Results on nine molecules are retold here after ChEMBL document CHEMBL1961873, “Compounds: GSK PKIS; Assays: Nanosyn kinase panel” (2012).

Test [1] concerns the target Casein kinase I isoform gamma-2 (Homo sapiens) (UniProt P78368). Particulars: at 1 µM.
The target in test [2] is Casein kinase I isoform gamma-3 (Homo sapiens) (UniProt Q9Y6M4). To be noted: at 0.1 µM.
The target is the same in test [3]. Particulars: at 1 µM.
Test [4] concerns the target Cyclin-dependent kinase 1 (Homo sapiens) (UniProt P06493). To be noted: at 0.1 µM.
Test [5] shares this target. Particulars: at 1 µM.
Test [6] deals with Cyclin-dependent kinase 2 (Homo sapiens) (UniProt P24941). To be noted: at 0.1 µM.
Test [7] has the same target. To be noted: at 1 µM.
For test [8] the target is unchanged. Particulars: at 0.1 µM. This is another data set of the same source.
Test [9] has the same target. To be noted: at 1 µM. The source holds these as a separate data set.
Test [10] concerns the target T1, CDK3/Cyclin E (Homo sapiens) (UniProt P24864+Q00526). To be noted: at 0.1 µM.
Test [11] addresses T1, CDK3/Cyclin E (Homo sapiens). To be noted: at 1 µM.
Test [12] deals with Cyclin-dependent kinase 4 (Homo sapiens) (UniProt P11802). Particulars: at 0.1 µM.
The target is the same in test [13]. To be noted: at 1 µM.
Test [14] deals with Cyclin-dependent kinase 5 (Homo sapiens) (UniProt Q00535). Particulars: at 0.1 µM.
Test [15] shares this target. To be noted: at 1 µM.
Test [16] addresses Cyclin-dependent kinase 6 (Homo sapiens) (UniProt Q00534). Particulars: at 0.1 µM.
Test [17] shares this target. To be noted: at 1 µM.
Test [18] deals with Dual specificity protein kinase CLK2 (Homo sapiens) (UniProt P49760). Particulars: at 0.1 µM.
For test [19] the target is unchanged. To be noted: at 1 µM.
The target of test [20] is Dual specificity protein kinase CLK3 (Homo sapiens) (UniProt P49761). Particulars: at 0.1 µM.
Chain of Dual specificity protein kinase CLK3 (Homo sapiens) (P49761 whole entry, looked up): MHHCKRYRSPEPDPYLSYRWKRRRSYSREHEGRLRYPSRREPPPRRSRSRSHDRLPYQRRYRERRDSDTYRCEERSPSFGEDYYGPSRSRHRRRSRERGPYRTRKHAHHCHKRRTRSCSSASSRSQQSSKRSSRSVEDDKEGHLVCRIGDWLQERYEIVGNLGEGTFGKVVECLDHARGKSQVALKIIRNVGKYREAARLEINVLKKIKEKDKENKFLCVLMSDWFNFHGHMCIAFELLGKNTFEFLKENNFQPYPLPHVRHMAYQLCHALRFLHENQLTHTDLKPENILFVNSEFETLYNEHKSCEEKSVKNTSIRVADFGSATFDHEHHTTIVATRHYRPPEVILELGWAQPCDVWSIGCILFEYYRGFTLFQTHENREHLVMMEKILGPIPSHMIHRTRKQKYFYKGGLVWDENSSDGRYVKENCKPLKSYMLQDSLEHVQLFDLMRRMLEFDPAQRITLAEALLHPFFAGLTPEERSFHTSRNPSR

Chain of Cyclin-dependent kinase 6 (Homo sapiens) (Q00534 whole entry): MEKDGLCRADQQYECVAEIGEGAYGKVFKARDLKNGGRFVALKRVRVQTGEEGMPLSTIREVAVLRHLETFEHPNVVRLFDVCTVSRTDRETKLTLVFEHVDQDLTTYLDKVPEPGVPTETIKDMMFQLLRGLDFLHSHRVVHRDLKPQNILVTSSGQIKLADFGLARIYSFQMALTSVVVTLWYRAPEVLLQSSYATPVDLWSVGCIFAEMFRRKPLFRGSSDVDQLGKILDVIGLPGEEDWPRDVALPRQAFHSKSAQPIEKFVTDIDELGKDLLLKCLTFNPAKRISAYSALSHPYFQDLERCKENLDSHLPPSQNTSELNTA
Chain of Casein kinase I isoform gamma-3 (Homo sapiens) (Q9Y6M4 whole entry, looked up, canonical isoform): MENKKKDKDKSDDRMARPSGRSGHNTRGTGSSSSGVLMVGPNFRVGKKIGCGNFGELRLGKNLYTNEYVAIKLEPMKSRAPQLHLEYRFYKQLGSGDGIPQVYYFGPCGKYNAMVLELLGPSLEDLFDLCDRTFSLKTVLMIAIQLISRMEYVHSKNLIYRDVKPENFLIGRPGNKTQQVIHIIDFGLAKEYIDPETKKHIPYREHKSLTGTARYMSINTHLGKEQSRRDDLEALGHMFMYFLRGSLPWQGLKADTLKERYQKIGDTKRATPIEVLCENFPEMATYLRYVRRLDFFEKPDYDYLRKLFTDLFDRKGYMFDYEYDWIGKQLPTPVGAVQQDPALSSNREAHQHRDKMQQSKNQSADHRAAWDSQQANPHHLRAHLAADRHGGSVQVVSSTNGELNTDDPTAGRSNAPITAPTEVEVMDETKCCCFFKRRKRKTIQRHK
Chain of Casein kinase I isoform gamma-2 (Homo sapiens) (P78368 whole entry, looked up, canonical isoform): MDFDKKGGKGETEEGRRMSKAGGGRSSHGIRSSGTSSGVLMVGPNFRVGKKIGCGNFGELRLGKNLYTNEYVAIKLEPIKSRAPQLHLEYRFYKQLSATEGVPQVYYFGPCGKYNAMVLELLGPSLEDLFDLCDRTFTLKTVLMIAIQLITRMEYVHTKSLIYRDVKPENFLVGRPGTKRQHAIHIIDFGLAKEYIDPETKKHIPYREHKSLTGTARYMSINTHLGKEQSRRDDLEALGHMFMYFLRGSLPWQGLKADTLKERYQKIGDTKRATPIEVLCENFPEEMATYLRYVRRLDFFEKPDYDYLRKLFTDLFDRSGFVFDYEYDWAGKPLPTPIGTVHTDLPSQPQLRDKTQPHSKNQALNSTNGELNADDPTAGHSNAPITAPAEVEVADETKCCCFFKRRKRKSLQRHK
Chain of Dual specificity protein kinase CLK2 (Homo sapiens) (P49760 whole entry, looked up): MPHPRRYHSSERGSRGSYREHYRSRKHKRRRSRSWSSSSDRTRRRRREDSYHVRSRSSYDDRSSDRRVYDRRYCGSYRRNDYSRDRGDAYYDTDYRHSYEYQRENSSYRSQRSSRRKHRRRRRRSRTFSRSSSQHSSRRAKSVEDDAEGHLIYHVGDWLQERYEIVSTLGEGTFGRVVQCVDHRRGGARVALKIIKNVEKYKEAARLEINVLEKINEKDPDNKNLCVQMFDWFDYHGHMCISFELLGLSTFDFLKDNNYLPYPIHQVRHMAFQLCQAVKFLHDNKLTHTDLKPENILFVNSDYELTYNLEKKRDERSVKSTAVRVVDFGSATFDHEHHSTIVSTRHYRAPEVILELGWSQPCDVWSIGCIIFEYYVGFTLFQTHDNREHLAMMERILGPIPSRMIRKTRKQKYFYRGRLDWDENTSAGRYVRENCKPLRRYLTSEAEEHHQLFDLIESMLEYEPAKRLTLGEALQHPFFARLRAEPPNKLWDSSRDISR
T1 sequence (P24864 whole entry, looked up): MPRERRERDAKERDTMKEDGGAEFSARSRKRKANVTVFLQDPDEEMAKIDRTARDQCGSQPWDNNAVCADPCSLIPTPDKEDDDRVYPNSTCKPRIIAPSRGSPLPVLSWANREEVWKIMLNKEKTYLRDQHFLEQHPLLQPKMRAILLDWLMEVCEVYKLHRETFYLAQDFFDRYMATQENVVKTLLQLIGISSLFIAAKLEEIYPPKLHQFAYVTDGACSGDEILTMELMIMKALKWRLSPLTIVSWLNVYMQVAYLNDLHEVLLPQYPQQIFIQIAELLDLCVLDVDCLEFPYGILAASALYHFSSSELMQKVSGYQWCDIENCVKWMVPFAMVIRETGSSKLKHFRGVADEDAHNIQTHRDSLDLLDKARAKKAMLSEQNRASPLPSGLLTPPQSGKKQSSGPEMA
T1 sequence (Q00526 whole entry, looked up): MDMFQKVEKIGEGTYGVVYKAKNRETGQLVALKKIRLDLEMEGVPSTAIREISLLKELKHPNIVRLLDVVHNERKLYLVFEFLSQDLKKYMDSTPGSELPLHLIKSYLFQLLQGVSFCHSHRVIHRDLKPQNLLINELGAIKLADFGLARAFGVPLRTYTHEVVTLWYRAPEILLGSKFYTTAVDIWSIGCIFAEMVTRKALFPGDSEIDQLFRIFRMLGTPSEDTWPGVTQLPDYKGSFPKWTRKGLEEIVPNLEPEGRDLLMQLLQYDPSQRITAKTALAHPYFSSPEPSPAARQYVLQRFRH
Chain of Cyclin-dependent kinase 5 (Homo sapiens) (Q00535 whole entry, looked up): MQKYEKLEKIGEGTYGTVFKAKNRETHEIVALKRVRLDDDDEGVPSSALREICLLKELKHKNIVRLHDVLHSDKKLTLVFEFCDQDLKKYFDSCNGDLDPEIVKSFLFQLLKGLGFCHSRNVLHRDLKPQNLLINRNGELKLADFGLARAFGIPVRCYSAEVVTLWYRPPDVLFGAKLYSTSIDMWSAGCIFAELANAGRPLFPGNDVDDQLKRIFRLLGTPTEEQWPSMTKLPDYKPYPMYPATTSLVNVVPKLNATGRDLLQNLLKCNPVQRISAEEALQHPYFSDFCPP
Chain of Cyclin-dependent kinase 4 (Homo sapiens) (P11802 whole entry): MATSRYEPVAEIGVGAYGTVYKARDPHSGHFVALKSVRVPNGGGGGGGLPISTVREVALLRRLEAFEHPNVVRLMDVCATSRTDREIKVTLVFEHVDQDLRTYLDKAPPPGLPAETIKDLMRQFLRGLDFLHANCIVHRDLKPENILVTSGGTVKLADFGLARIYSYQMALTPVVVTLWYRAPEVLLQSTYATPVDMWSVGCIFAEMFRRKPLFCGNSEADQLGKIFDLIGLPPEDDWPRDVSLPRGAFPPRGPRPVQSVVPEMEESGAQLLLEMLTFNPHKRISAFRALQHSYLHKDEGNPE
Chain of Cyclin-dependent kinase 1 (Homo sapiens) (P06493 whole entry, looked up): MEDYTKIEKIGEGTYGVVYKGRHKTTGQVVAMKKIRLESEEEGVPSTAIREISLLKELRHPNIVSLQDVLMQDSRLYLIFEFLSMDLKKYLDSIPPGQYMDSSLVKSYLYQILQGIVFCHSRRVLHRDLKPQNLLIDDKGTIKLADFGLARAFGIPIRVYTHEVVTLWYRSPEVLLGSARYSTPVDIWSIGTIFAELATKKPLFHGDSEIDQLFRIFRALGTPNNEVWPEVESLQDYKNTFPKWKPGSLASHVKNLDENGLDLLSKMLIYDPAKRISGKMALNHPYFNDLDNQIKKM

As to `Fc1ccc(-c2ncn(C3CCNCC3)c2-c2ccnc(Oc3ccc(Oc4ccccc4)cc3)n2)cc1`, the inhibition in [1] came out at 14.6%; in [2], 7.8%; in test [3], 26.3%; in test [4] it was 1.88%; in test [5] it was 2.92%; in [6] it was 3.49%. Also, the inhibition is 4.28% in test [7]; 2.95% in [8]; 4.3% in test [9]; -3.73% in test [10]; -1.29% in test [11]; 4.1% in [12]. In addition, the inhibition was 3.52% in test [13]; 0.97% in test [14]; 1.86% in [15]; -6.79% in [16]; -6.24% in test [17]; 2.06% in test [18]. The figures for the inhibition in test [19] and in test [20] were 4.62% and 0.9%, respectively.
Consider `O=C(Nc1n[nH]c2cc(-c3cc(F)ccc3F)ccc12)C1CC1`, for which the inhibition in test [1] was found to be 3.38%; in [2] it was 1.27%; in [3] it was 2.99%; in [4] it was 1.12%; in [5], 7.47%; in test [6], 2.01%. The inhibition in [7] was found to be 17.3%; in test [8] it was 2.48%; in test [9] it was 11.6%; in [10] it was 2.32%; in test [11] it was 5.19%; in test [12], 1.96%. For the same molecule, the inhibition in [13] was 8.77%; in test [14], 0.68%; in test [15], 5.38%; in test [16], 4.69%; in test [17], 39.6%; in test [18], -0.48%. The values for the inhibition in [19] and in [20] were 1.29% and 0.11%, respectively.
On to `COC(=O)Nc1nc2ccc(Sc3ccc(NC(=O)Nc4cc(C(F)(F)F)ccc4F)cc3)cc2[nH]1`, for which the inhibition in test [1] was 1.01%; in test [2], 0.1%; in test [3], 0.39%; in test [4], 0.09%; in test [5], 3.86%; in test [6] it was -0.08%. Moreover, the inhibition in test [7] was 6.71%; in test [8], 0.48%; in test [9], 0.81%; in test [10] it was -0.31%; in test [11], 0.64%; in test [12], -4.86%. Further, the inhibition in test [13] was 1.81%; in test [14], 0.21%; in test [15] it was 1.9%; in test [16], 7.92%; in [17] it was 2.22%; in test [18], 1.38%. Moreover, the inhibition in [19] is -0.84%; in [20], 0.48%.
In the case of `O=C(NCC1CC1)c1ccc(-c2cccc(C(=O)NC3CC3)c2)cc1`, the inhibition in test [1] was 2.47%; in test [2] it was 0.19%; in test [3], 2.3%; in [4], -0.46%; in test [5] it was 1.27%; in [6], 1.17%. The inhibition in test [7] was 9.03%; in test [8] it was 2.3%; in [9], 2.72%; in [10], -0.72%; in test [11], 2.64%; in test [12], 2.46%. In addition, the inhibition in test [13] was 2.18%; in test [14], 0.16%; in test [15], 0.99%; in test [16], 5.87%; in [17] it was -0.5%; in test [18], -0.19%. Besides, the inhibition amounted to 1.77% in [19] and 0.44% in [20].
Regarding `COc1cc2ncn(-c3cc(OCc4cccs4)c(C(N)=O)s3)c2cc1OC`, the inhibition in [1] is -1.86%; in test [2], -0.97%; in test [3] it was -0.06%; in [4], -2.79%; in test [5], -0.17%; in [6], -2.8%. The inhibition was 6.63% in [7]; -0.55% in test [8]; 4.77% in [9]; 1.28% in test [10]; 2.15% in test [11]; -2.57% in test [12]. Moreover, the inhibition in test [13] is -2.26%; in [14], -2.83%; in test [15] it was -2.03%; in [16] it was -5.45%; in test [17], -6.37%; in test [18], 2.46%. Also, the inhibition in test [19] is 6.46%; in [20], -1.61%.
`Cc1nnc(-c2ccc(C)c(-c3ccc(C(=O)NCc4ccc(Cl)cc4)cc3)c2)o1`: the inhibition was 1.06% in test [1]; -1.5% in test [2]; -0.65% in test [3]; -3.13% in test [4]; -1.46% in [5]; -1.4% in test [6]. In addition, the inhibition in [7] is -2.99%; in [8] it was 0.91%; in [9] it was 0.03%; in test [10], 4.6%; in [11], -2.98%; in test [12] it was -0.53%. In addition, the inhibition in [13] is 0.24%; in [14], -2.39%; in test [15], -4.02%; in test [16], -7.02%; in test [17] it was -4.88%; in test [18], -0.33%. The inhibition in [19] was 0.92%; in [20], -1.37%.
Take `COc1ccc2cc(-c3c(-c4ccncc4)nc(-c4ccc(S(C)(=O)=O)cc4C)n3C)ccc2c1`: the inhibition stood at 4.03% in test [1]; 3.31% in [2]; 2.13% in [3]; 1.11% in [4]; 1.69% in [5]; 2.79% in test [6]. Moreover, the inhibition was -7.25% in test [7]; 3.25% in [8]; 2.47% in test [9]; 5.76% in test [10]; -3.73% in [11]; 3.77% in test [12]. Moreover, the inhibition in test [13] is 4.56%; in [14], 0.42%; in test [15] it was -0.58%; in [16], 0.01%; in test [17], 1.21%; in test [18], 0.85%. For the same molecule, the figures for the inhibition in test [19] and in test [20] were -1.59% and 1.66%, respectively.
On to `NC(=O)Cc1ccccc1Oc1nccc(-c2c(-c3ccc(F)cc3)ncn2C2CCNCC2)n1`, for which the inhibition was 10.5% in test [1]; 3.98% in test [2]; 8.65% in [3]; -0.31% in test [4]; -0.43% in [5]; 1.15% in [6]. In addition, the inhibition was 2% in test [7]; 1.82% in test [8]; 2.1% in test [9]; 2.95% in test [10]; -1.4% in [11]; 0.31% in test [12]. In addition, the inhibition in test [13] is 0.75%; in test [14] it was 0.66%; in test [15], 0.67%; in test [16], -4.52%; in test [17], 0.67%; in [18], 1.69%. For the same molecule, the results for the inhibition in [19] and in [20] were 2.11% and 1.44%, respectively.
Regarding `Clc1ccc(CNc2nccc(-c3cnn4ncccc34)n2)cc1`, the inhibition in test [1] was 12%; in [2] it was -0.98%; in test [3], 12.9%; in test [4], 7.01%; in test [5], 36.3%; in [6], 4.06%. Further, the inhibition in [7] was 17.6%; in test [8] it was 4.31%; in [9] it was 21.5%; in test [10], 3.02%; in [11], 17.3%; in test [12] it was 3.89%. Also, the inhibition stood at 20.1% in test [13]; 7.08% in [14]; 36.9% in test [15]; 13.8% in test [16]; 11% in test [17]; 7.28% in [18]. Moreover, the inhibition in test [19] was 43.6%; in test [20] it was 1.27%.
